From PubChem BioAssay AID651871 (Sanford-Burnham Center for Chemical Genomics, 2012) come the findings set out here.

SMILES strings stand for the structures.

The subject of the test is HL-1. In words: cardiomyocyte survival under oxidative or metabolic stress – cell-based, panel, H9c2 and HL-1, ATP luminescence, set 2, SAR follow-up (AID 651871).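 Also: cells exposed to stressor for 2 h before ATP readout; reference of the scale not given here.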 The note with it: H9c2/HL-1 cardiomyocytes, 2-deoxyglucose stress, with 2-deoxyglucose, run 13, at 79 µM (top of the series).
As for `COc1ccc2nc(-c3cc(OC)c(OC)c(OC)c3)cc(C(=O)NCC(=O)Nc3ccc(C(C)=O)cc3)c2c1`, the activity (protection/inhibition) was determined as 55.5%.
Under `CCOC(=O)c1cccc(NC(=O)CNC(=O)c2cc(-c3cc(OC)c(OC)c(OC)c3)nc3ccccc23)c1` stands 66.6%; under `COc1ccc2c(c1OC)C(=O)N1c3ccccc3C(=O)N(Cc3cccc(Cl)c3Cl)C21` (stereo not drawn), -9.86%.
